What is called AC50 is the concentration giving half of the maximal activity seen.

Assay [1] in a line: CCTE_Shafer_MEA_acute_synchrony_index: CCTE's Neural Acute Assay for Synchrony, Shafer Lab (AID 2284027).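 Further: network synchrony index of spontaneous spiking in primary rat cortical neurons on MEAs; fitted for loss of signal so actives lower synchrony relative to DMSO.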 The method in brief: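 Spontaneous firing of mature rat cortical networks is captured extracellularly on microelectrode arrays at 37 C, with wells needing ≥10 active electrodes. Each compound (0.03-40 uM) is judged by the change in synchrony index from baseline over 40 min.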

Assay [2] is described as follows: CCTE_Deisenroth_AIME_384WELL_CTox_Active: Cytotoxicity Assessment (CTOX) in CCTE's 384-well Estrogen Receptor Transactivation Assay with AIME metabolic competence (metabolism positive), Deisenroth Lab (AID 2284037; active means hit-call score of the fitted dose curve at least 0.9, where 1 is the maximum;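 further: chemicals first conditioned 2 h by alginate-bound induced rat liver S9 before cells; activity means signal loss indicating cell death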). The gist of the method: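 Cytotoxicity in VM7Luc4E2 breast cells, 24 hour, measured as protease-substrate fluorescence loss, after 2-hour metabolic conditioning with induced rat hepatic S9 in alginate microspheres. Concentrations 0.002 - 200 uM, 10 points, bidirectional fitting.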

Assay [3] can be described thus: CCTE_Deisenroth_AIME_384WELL_CTox_Inactive: Cytotoxicity Assessment (CTOX) in CCTE's 384-well Estrogen Receptor Transactivation Assay without AIME metabolic competence (metabolism negative), Deisenroth Lab (AID 2284039; active means hit-call score of the fitted dose curve at least 0.9, where 1 is the maximum;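 further: cell viability via live-cell protease substrate cleaved to fluorescent probe; cells exposed 24 h to medium preincubated 2 h with alginate-water beads without S9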). The gist of the method: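 VM7Luc4E2 cells, metabolism-negative arm: test chemicals (0.002–200 uM, 10 points) pre-incubated 2 h with alginate-water microspheres, then medium transferred to cells for 24 h. Viability read as protease-substrate cleavage to fluorescent probe; loss-of-signal, bidirectional fitting.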

A short description of assay [4]: CCTE_Deisenroth_AIME_96WELL_CTox_Active: Cytotoxicity Assessment (CTOX) in CCTE's 96-well Estrogen Receptor Transactivation Assay with AIME metabolic competence (metabolism positive), Deisenroth Lab (AID 2284028; active means hit-call score of the fitted dose curve at least 0.9, where 1 is the maximum). Here is the method:
CCTE_Deisenroth_AIME_96WELL (AIME metabolism assay) is a cell-based, single-readout assay that uses VM7Luc4E2, a human mammary gland/breast cell line, with measurements taken at 24 hour after chemical dosing in a 96-well plate.CCTE_Deisenroth_AIME_96WELL_CTox_Active is one of four assay components measured or calculated from the CCTE_Deisenroth_AIME_96WELL assay. It is designed to make measurements of a protease substrate, a type of viability indicator, as detected with substrate cleavage to a fluorescent probe in living cells.CCTE_Deisenroth_AIME_96WELL_CTox_Active is a component of the CCTE_Deisenroth_AIME_96WELL assay that measures the effect of retroftting the VM7Luc ERTA assay with the Alginate Immobolization of Metabolic Enzymes (AIME) metabolism method. AIME is optimized to impart phase I hepatic metabolism using phenobarbital/beta-naphthoflavone induced hepatic S9 from male Sprague Dawley rats. Parent chemicals are incubated for 2 hours in the AIME assay prior to transfer to the VM7Luc ERTA assay plate. […] This endpoint evaluates cytotoxicity in metabolism positive mode. Using a type of flourescent probe in VM7Luc cells, loss-of-signal activity can be used to understand loss of viability. This assay endpoint, CCTE_Deisenroth_AIME_96WELL_CTox_Active, was analyzed with bidirectional fitting in the ERTA assay. […]

Assay [5] can be described thus: CCTE_Shafer_MEA_dev_firing_rate_mean: CCTE's Neural Network Formation Assay for Mean Firing Rate, Shafer Lab (AID 2284031).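 Further: AUC of well mean spike rate recorded on DIV 5 7 9 and 12.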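 On AC50: curve fitted for loss of firing so AC50 reflects decreased mean firing rate.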 The gist of the method:
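Developing rat cortical networks on MEA plates undergo 12-day compound exposure. Firing frequency, averaged across active electrodes, is integrated as area under the curve over four recording days, referenced to DMSO.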

Assay [6] in a line: CCTE_Shafer_MEA_dev_per_burst_spike_percent: CCTE's Neural Network Formation Assay for Percent of Spikes in a Burst, Shafer Lab (AID 2284032).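 On AC50: fitted as a decrease in burst spike percentage below DMSO baseline.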 The gist of the method:
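Rat primary cortical neurons on 16-electrode MEA wells, dosed from plating day 0 for 12 days with renewal on DIV 5 and 9; spikes-in-bursts percentage averaged over bursting electrodes, collapsed as AUC across days 5, 7, 9, 12; loss direction versus DMSO.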

A short description of assay [7]: CCTE_Shafer_MEA_dev_bursting_electrodes_number: CCTE's Neural Network Formation Assay for Number of Bursting Electrodes, Shafer Lab (AID 2284043; active means hit-call score of the fitted dose curve at least 0.9, where 1 is the maximum;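 on AC50: potency is for loss of bursting electrodes relative to DMSO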). The gist of the method:
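Read-out is the per-well number of electrodes bursting at least once every 2 minutes, recorded on days 5, 7, 9 and 12 and collapsed by trapezoidal area under the curve. Cultures were primary rat cortical neurons on MEA plates, treated continuously from plating.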

The target in assay [8] is Estrogen receptor (Homo sapiens) (UniProt P03372). Description: CCTE_Deisenroth_AIME_384WELL_LUC_Active: CCTE's 384-well Estrogen Receptor Transactivation Assay with AIME metabolic competence (ERTA luciferase; metabolism positive), Deisenroth Lab (AID 2284030; active means hit-call score of the fitted dose curve at least 0.9, where 1 is the maximum). The gist of the method:
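Estrogenic luciferase signal in VM7Luc4E2 cells is measured at 24 hour, after chemicals have been preconditioned 2 hours with PB/BNF-induced rat hepatic S9 in alginate. Gain of signal is fitted relative to 17beta-estradiol, across 0.002 - 200 uM.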

Assay [9] has the same target. The assay is described as follows: CCTE_Deisenroth_AIME_384WELL_LUC_Inactive: CCTE's 384-well Estrogen Receptor Transactivation Assay without AIME metabolic competence (ERTA luciferase; metabolism negative), Deisenroth Lab (AID 2284038; active means hit-call score of the fitted dose curve at least 0.9, where 1 is the maximum;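 further: VM7Luc4E2 breast cells given medium preincubated 2 h with S9-free microspheres; hits raise estrogen receptor luciferase signal so potencies reflect agonists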). The method in brief:
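Chemicals (10-point series, 0.002 - 200 uM) were incubated 2 hours with alginate-water microsphere lids lacking S9, then the conditioned medium was transferred to VM7Luc4E2 breast cells for 24 hour. Luciferase induction was read by bioluminescence, fitted upward relative to 17beta-estradiol.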

Assay [10] has the same target. Description: CCTE_Deisenroth_AIME_384WELL_LUC_Shift: CCTE's 384-well Estrogen Receptor Transactivation Assay with AIME metabolic competence data shift (ERTA luciferase; difference in metabolism positive and negative), Deisenroth Lab (AID 2284041).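 Further: shift is response with S9 minus without S9 so positive means metabolism raised ER signal.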 The gist of the method: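 Test chemicals (0.002–200 uM, 10-point) were pre-incubated 2 h with alginate microspheres containing phenobarbital/beta-naphthoflavone-induced male Sprague Dawley rat liver S9 or water, then medium was transferred to VM7Luc4E2 cells for 24 h luciferase readout; shift = S9-positive minus S9-negative normalized response.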

The structures appear in SMILES notation. Values joined by “and” are separate entries in the source; they are usually repeats but may differ in a detail not shown here. Equal entries are not always repeated. Inconclusive results are not listed. Active and inactive are the calls of the source. How the source made its calls, unless noted: active means hit-call score of the fitted dose curve at least 0.9, where 1 is the maximum; inactive means score below 0.9.

Sequence of Estrogen receptor (Homo sapiens) (P03372 whole entry, looked up): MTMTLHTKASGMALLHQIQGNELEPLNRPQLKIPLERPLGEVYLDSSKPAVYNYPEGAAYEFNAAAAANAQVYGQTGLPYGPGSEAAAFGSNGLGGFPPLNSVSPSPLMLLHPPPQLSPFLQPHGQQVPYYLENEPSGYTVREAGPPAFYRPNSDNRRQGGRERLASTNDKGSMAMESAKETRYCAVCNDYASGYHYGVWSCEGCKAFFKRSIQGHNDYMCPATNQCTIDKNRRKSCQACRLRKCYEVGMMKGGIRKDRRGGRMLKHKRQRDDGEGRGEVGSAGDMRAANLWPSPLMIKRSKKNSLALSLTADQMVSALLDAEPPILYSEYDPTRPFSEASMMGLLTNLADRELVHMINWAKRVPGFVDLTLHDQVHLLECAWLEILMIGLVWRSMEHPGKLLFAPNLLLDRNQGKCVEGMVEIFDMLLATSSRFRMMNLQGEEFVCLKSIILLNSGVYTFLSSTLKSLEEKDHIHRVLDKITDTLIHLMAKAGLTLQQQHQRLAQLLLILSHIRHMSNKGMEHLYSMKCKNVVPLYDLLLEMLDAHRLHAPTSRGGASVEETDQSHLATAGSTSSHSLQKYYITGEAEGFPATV

With `ClCCOCCCl`, the call in assay [1], in [2] and in [3] was inactive.
Regarding `N#CC(Br)Br`, the compound was called inactive in [1].
For `O=[N+]([O-])C(Br)(CO)CO`, the AC50 in assay [1] was 30.9 µM (active).
For `CCCCOC(=O)c1ccccc1C(=O)OCc1ccccc1`, the AC50 is 7.33 µM (active) in assay [1] and 50.5 µM (active) in assay [7]. Further, the result in assay [4], in assay [5] and in assay [6] was inactive.
`[Cl-].[Cl-].[Hg+2]`: the AC50 in assay [1] is 28.2 µM (active); in assay [5], 0.911 µM (active); in assay [6], 0.882 µM (active); in [7] it was 0.539 µM (active).
`COC(=O)Nc1nc2ccccc2[nH]1`: the call in assay [1], in assay [5], in assay [6] and in [2] was inactive. In assay [7], the AC50 was 12.5 µM (active).
With `O=C(Oc1ccc(Br)cc1)N1CCN2CCC1CC2`, the compound was classed as inactive in [1], in assay [8], in assay [9] and in assay [10].
As for `CCN(CC)N=O`, the call in assay [1] was inactive.
As to `O=P(OCCCl)(OCCCl)OCCCl`, the call in assay [1], in assay [5], in assay [6] and in assay [7] was inactive.
For the compound `C[N+](C)(C)CC1CO1` (stereo unspecified), the compound was called inactive in assay [1], in assay [8], in assay [2], in assay [9], in assay [3] and in assay [10].
For the compound `CCC[CH2][Sn]([Cl])([CH2]CCC)[CH2]CCC`, the AC50 is 237 nM (active) and 322 nM (active) in assay [1]; 0.00892 µM (active) in assay [5]; 0.0758 µM (active) in assay [6]; 0.0406 µM (active) in assay [7].
As to `CC(C)(O)c1cnn2c(-c3ccc(F)c(-c4c(F)cccc4C#N)c3)cnc2n1`, the AC50 was 35.8 µM (active) in [1], 10 µM (active) in [6] and 1.98 µM (active) in [7]. Besides, the result in assay [5] was inactive.
`ClC1=C(Cl)[C@]2(Cl)[C@H]3[C@H]([C@@H]4C=C[C@H]3C4)[C@@]1(Cl)C2(Cl)Cl`: the compound was classed as inactive in assay [1]. Besides, the AC50 in assay [5] is 3.92 µM (active); in [6] it was 5.76 µM (active); in [7], 7.53 µM (active).
On to `CCC(C)c1ccc(O)cc1` (stereo unspecified), for which the concentration at half-maximal activity (AC50) in assay [1] was 30.5 µM (active).
On to `Clc1ccc(C(c2ccc(Cl)cc2)C(Cl)Cl)cc1`, for which the half-maximal activity concentration (AC50) in assay [1] is 4.76 µM (active); in assay [5], 8.59 µM (active); in [6], 4.86 µM (active); in [7], 6.19 µM (active).
Regarding `CC(C)COC(=O)c1ccccc1C(=O)OCC(C)C`, the AC50 in assay [1] is 9.02 µM (active); in [6] it was 23.1 µM (active); in assay [7] it was 13.8 µM (active). In addition, in assay [5], the result was inactive.
Regarding `c1ccc(NNc2ccccc2)cc1`, the AC50 in assay [1] is 29.6 µM (active).
Consider `O=C(N[C@H](c1ccccc1)[C@@H]1CN2CCC1CC2)c1c(Cl)ccc(C(F)(F)F)c1Cl`, for which the compound was called inactive in [1] and in [2].
For the compound `Clc1ccc(C(c2ccc(Cl)cc2)C(Cl)(Cl)Cl)cc1`, the AC50 was 10.6 µM (active) in [1]; 7.7 µM (active) and 10.1 µM (active) in assay [5]; 3.45 µM (active) and 6.66 µM (active) in [6]; 160 µM (active) in assay [3]; 3.96 µM (active) and 6.35 µM (active) in assay [7]. Further, the result in assay [2] was inactive.
On to `CC(C)(C)C(O)(CCc1ccc(Cl)cc1)Cn1cncn1` (stereo unspecified), for which the outcome in [1] and in assay [5] was inactive. The AC50 is 15 µM (active) in assay [6] and 5.5 µM (active) in assay [7].
For `ClC1=C(Cl)C2(Cl)C3C(Cl)C=CC3C1(Cl)C2(Cl)Cl` (stereo unspecified), in assay [1], the compound was called inactive. Further, the AC50 in assay [5] is 4.54 µM (active); in assay [6], 4.18 µM (active); in assay [7], 2.35 µM (active).
In the case of `CCN(CC)CCO`, the compound was classed as inactive in assay [1].
Still for that read-out and setting: with `CC(C)(OOC(C)(C)c1ccccc1)c1ccccc1` the entry was “inactive”.
For the compound `CCCCCOC(=O)c1ccccc1C(=O)OCCCCC`, the half-maximal activity concentration (AC50) in [1] is 12.4 µM (active); in assay [3] it was 19.8 µM (active). Further, the result in assay [8], in assay [2], in assay [9] and in assay [10] was inactive.
On to `O=Cc1ccco1`, for which the call in [1] was inactive.
On to `OCCCBr`, for which the outcome in assay [8], in [2], in [9], in assay [3] and in [10] was inactive.

(Values after PubChem BioAssay (EPA / NIEHS).)
